Data published in PubChem BioAssay (EPA / NIEHS).
Values joined by “and” are separate entries in the source; they are usually repeats but may differ in a detail not shown here. Equal entries are not always repeated. Inconclusive results are not listed. A structure can be active in one record and inactive in another. Active and inactive are the calls of the source. Rule for the calls: active = hit-call score of the fitted dose curve at least 0.9, where 1 is the maximum; inconclusive = response in the unintended direction; inactive = score below 0.9.

How the values were obtained:
[1] = target: Estrogen receptor (Homo sapiens) + Estrogen receptor beta (Homo sapiens) (UniProt P03372+Q92731); assay: OT_ER_ERaERb_1440: Odyssey Thera (OT) 24-hour HEK293T Protein-Complementation Assay for Estrogen Receptor-alpha/-beta Homodimer (AID 2283356);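 note: heteromer of ER alpha and ER beta binding domains; hits raise reporter fluorescence and both agonists and antagonists give an increase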
In short: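 Heterodimerisation of ERα (aa 310-547) and ERβ (aa 263-489) ligand binding domains was tracked as fluorescence gain in stably transfected HEK293T cells following 24 h dosing, normalised to DMSO controls.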

[2] = target: Estrogen receptor beta (Homo sapiens) (UniProt Q92731); assay: OT_ER_ERbERb_0480: Odyssey Thera (OT) 8-hour HEK293T Protein-Complementation Assay for Estrogen Receptor-beta/-beta Homodimer (AID 2283357);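 note: active means signal gain over DMSO baseline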
In short: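 Cells (HEK293T, stable ER-beta LBD PCA pair) are treated 8 hours, fixed and Draq5-stained; signal is fluorescence intensity increase relative to vehicle, fitted in the gain direction.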

[3] = target: Androgen Receptor/SRC-1 Co-activator, AR (gene 367) (UniProt P10275); assay: OT_AR_ARSRC1_0480: Odyssey Thera (OT) 8-hour HEK293T Protein-Complementation Assay for Androgen Receptor/SRC-1 Co-activator (AID 2283354);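 note: hits raise the complementation signal above DMSO so AC50 marks enhancers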
In short: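 Measures AR/SRC-1 binding by Venus YFP fragment complementation in HEK293T stable lines at 8 h post-dose. Imaging quantifies the 488nm nucleus/cytoplasm ratio in ≥400 cells; DMSO defines baseline.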

[4] = target: Glucocorticoid receptor (Homo sapiens) (UniProt P04150); assay: NVS_NR_hGR: NovaScreen (NVS) Nuclear Receptor Binding Assay for human Glucocorticoid Receptor (GR) (AID 2283363);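 for AC50: activity is loss of specific radioligand binding signal relative to DMSO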
In short: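 Competitive displacement of a labelled ligand was measured on cell-free receptor preparations after 16 h exposure. Initial testing used 25 uM in duplicate with plate controls; confirmed actives went into concentration series.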

[5] = target: Nuclear receptor subfamily 1 group I member 2 (Homo sapiens) (UniProt O75469); assay: NVS_NR_hPXR: NovaScreen (NVS) Nuclear Receptor Binding Assay for human Pregnane X Receptor (PXR) (AID 2283365);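 note: a drop in FRET signal versus DMSO baseline means the compound binds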
In short: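 Binding was measured by time-resolved fluorescence resonance energy transfer after a 2 h exposure of extracted human PXR protein without cells. Compounds were first tested at 25 uM in duplicate, with concentration series for actives; DMSO defined baseline.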

[6] = target: rat Mineralocorticoid Receptor (MR), Nr3c2 (gene 25672) (UniProt P22199); assay: NVS_NR_rMR: NovaScreen (NVS) Nuclear Receptor Binding Assay for rat Mineralocorticoid Receptor (MR) (AID 2283355)
In short: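 Adrenalectomized rat brain supernatant was dosed with test chemical, then radioligand binding was measured by scintillation counting at 24 h. Initial testing ran in duplicate at 25 uM, followed by concentration series for actives.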

[7] = target: human Peroxisome Proliferator-activated Receptor alpha (PPARa), PPARA (gene 5465) (UniProt Q07869); assay: NVS_NR_hPPARa: NovaScreen (NVS) Nuclear Receptor Binding Assay for human Peroxisome Proliferator-activated Receptor alpha (PPARa) (AID 2283359);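 note: activity means loss of TR-FRET signal versus DMSO baseline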
In short: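 Chemicals were first screened in duplicate at 25 uM, and active ones were retested across concentration series. Binding was monitored by TR-FRET one hour after dosing, with decreased signal against DMSO counted as activity.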

PGR (gene 5241) = PGR (gene 5241) (UniProt P06401); assay: NVS_NR_hPR: NovaScreen (NVS) Nuclear Receptor Binding Assay for human Progestron Receptor (PR) (AID 2283360);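 note: active means loss of bound radioligand signal versus DMSO baseline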
In short: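 T47D-derived receptor preparation, cell-free, with tritiated or iodinated radioligand displacement measured by scintillation 18 h post-dosing. Single 25 uM duplicate screen, then concentration series; signal loss relative to DMSO.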

[8] = tested on: guinea pig Dopamine Transporter (DAT), gene 100714898; assay: NVS_TR_gDAT: NovaScreen (NVS) Transporter Assay for guinea pig Dopamine Transporter (DAT) (AID 2283369);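 note: active compounds lower bound radioligand signal relative to DMSO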
In short: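 Test chemicals were incubated 2 h with guinea pig striatal membranes and a radioligand; bound label was separated by filtration and counted. Screening ran at 25 uM, followed by concentration-response testing to a 50 uM maximum.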

[9] = target: Peroxisome proliferator-activated receptor gamma (Homo sapiens) (UniProt P37231); assay: NVS_NR_hPPARg: NovaScreen (NVS) Nuclear Receptor Binding Assay for human Peroxisome Proliferator-activated Receptor gamma (PPARg) (AID 2283370)
In short: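 Fluorescence polarization measures competitive binding to extracted PPARg in a cell-free format. Reading is taken at 2 h; activity is signal loss relative to DMSO. Screening at 25 uM in duplicate preceded confirmatory dose series.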

[10] = tested on: rat Norepinephrine Transporter (NET), gene 83511; assay: NVS_TR_rNET: NovaScreen (NVS) Transporter Assay for rat Norepinephrine Transporter (NET) (AID 2283373)
In short: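 Rat forebrain membranes; radioligand binding measured by filter-based scintillation counting 1 hour after dosing. Loss of specific binding versus DMSO baseline scored; primary screen in duplicate at 25 uM, actives followed up in concentration series.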

[11] = target: human Dopamine Transporter (DAT), SLC6A3 (gene 6531) (UniProt Q01959); assay: NVS_TR_hDAT: NovaScreen (NVS) Transporter Assay for human Dopamine Transporter (DAT) (AID 2283374);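 note: activity means loss of bound radioligand signal relative to DMSO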
In short: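 Test chemicals were first screened in duplicate at 25 uM, with actives retested as concentration series. Displacement of a specific radioligand from cell-free human dopamine transporter was measured after 1 h by filtration and scintillation counting.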

[12] = target: rat Serotonin Transporter (SERT), Slc6a4 (gene 25553) (UniProt P31652); assay: NVS_TR_rSERT: NovaScreen (NVS) Transporter Assay for rat Serotonin Transporter (SERT) (AID 2283375)
In short: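 Steps: rat forebrain membranes dosed with chemical (25 uM duplicate primary; concentration series for actives); 1 h incubation; labelled ligand bound, filtered, counted by scintillation. Activity scored as signal loss vs DMSO.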

[13] = target: human Norepinephrine Transporter (NET), SLC6A2 (gene 6530) (UniProt P23975); assay: NVS_TR_hNET: NovaScreen (NVS) Transporter Assay for human Norepinephrine Transporter (NET) (AID 2283377);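 note: cell-free membrane protein extracted from CHO cells expressing human NET; displacement of radioligand from human NET seen as loss of scintillation signal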
In short: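 Scintillation counts of filter-retained radioligand served as the readout, taken 1 h post-dosing in a cell-free CHO-derived system. Test chemicals ran first at 25 uM in duplicate; confirmed hits were retested across concentrations.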

[14] = target: Retinoic acid receptor alpha (Homo sapiens) (UniProt P10276); assay: NVS_NR_hRAR_Antagonist: NovaScreen (NVS) Nuclear Receptor Binding Assay for human Retinoic Acid Alpha Receptor Antagonism (RAR) (AID 2283358)
In short: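 TR-FRET, cell-free, antagonist format; 2 h incubation after dosing; DMSO = baseline; signal loss fitted; 25 uM duplicate primary, then conc. series.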

[15] = target: Retinoic acid receptor alpha (Homo sapiens) (UniProt P10276); assay: NVS_NR_hRARa_Agonist: NovaScreen (NVS) Nuclear Receptor Binding Assay for human Retinoic Acid Alpha Receptor Agonism (RAR) (AID 2283361)
In short: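 Readout is time-resolved fluorescence resonance energy transfer after a 2 h exposure of cell-free extracted receptor protein. Initial testing used 25 uM in duplicate, with concentration-response follow-up for active chemicals.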

Sequence of Androgen Receptor/SRC-1 Co-activator, AR (gene 367) (P10275 whole entry, looked up, the tested form may be a part): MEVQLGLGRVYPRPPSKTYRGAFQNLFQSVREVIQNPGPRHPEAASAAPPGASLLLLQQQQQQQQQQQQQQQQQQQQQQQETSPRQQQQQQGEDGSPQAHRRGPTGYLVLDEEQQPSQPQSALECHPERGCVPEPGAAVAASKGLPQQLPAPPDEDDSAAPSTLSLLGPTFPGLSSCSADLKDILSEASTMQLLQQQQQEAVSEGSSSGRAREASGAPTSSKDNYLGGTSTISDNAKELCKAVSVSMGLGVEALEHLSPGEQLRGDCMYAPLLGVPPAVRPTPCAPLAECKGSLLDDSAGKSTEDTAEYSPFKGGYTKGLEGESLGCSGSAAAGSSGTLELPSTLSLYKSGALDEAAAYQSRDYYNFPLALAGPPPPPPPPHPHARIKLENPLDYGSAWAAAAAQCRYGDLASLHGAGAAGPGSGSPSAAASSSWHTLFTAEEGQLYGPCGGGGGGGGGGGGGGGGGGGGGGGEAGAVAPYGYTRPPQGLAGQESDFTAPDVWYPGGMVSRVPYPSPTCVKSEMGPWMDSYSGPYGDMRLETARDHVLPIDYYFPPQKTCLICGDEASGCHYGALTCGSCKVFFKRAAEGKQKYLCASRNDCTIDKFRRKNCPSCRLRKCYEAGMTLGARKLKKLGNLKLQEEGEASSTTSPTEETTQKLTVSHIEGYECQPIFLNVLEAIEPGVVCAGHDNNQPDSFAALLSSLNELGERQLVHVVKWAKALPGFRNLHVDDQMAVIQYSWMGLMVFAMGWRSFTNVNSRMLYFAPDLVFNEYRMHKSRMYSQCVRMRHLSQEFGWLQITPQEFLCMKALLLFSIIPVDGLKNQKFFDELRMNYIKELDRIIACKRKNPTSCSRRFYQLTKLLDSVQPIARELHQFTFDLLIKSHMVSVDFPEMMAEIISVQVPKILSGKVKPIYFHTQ
Sequence of Estrogen receptor beta (Homo sapiens) (Q92731 whole entry, looked up, the tested form may be a part): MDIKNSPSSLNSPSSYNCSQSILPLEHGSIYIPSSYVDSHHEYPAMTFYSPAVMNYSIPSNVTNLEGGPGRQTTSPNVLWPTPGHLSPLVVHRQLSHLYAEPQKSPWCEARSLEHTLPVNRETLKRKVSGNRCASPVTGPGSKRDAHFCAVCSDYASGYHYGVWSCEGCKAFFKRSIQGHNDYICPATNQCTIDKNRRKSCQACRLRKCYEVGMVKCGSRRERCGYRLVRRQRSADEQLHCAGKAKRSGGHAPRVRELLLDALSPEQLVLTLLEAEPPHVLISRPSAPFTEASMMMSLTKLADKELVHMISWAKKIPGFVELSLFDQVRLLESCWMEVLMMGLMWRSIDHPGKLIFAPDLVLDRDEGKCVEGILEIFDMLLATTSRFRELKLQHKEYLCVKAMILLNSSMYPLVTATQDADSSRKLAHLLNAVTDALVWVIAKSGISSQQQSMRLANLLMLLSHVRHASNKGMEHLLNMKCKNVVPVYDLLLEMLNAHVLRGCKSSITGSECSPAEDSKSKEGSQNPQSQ
Sequence of Glucocorticoid receptor (Homo sapiens) (P04150 whole entry, looked up): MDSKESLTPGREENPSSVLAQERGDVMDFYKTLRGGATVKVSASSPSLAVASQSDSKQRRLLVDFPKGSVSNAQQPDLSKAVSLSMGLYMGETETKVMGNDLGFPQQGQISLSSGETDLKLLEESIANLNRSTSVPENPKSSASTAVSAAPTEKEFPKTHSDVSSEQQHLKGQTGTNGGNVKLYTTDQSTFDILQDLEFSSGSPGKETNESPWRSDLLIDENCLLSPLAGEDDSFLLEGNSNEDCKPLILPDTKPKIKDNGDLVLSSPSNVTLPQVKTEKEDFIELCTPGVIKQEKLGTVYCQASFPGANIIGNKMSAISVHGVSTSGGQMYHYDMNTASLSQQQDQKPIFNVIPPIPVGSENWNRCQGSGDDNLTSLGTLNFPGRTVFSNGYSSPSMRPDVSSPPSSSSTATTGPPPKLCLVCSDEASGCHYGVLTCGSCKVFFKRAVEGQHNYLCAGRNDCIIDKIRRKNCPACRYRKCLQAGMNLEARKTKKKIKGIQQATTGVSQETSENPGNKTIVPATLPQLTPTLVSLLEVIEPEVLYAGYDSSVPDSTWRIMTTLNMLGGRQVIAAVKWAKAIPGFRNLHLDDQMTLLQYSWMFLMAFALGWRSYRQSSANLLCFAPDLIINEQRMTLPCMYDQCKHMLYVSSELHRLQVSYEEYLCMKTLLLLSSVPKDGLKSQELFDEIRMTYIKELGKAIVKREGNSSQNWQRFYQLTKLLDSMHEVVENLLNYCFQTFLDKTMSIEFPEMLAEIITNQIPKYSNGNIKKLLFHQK
Sequence of Peroxisome proliferator-activated receptor gamma (Homo sapiens) (P37231 whole entry, looked up): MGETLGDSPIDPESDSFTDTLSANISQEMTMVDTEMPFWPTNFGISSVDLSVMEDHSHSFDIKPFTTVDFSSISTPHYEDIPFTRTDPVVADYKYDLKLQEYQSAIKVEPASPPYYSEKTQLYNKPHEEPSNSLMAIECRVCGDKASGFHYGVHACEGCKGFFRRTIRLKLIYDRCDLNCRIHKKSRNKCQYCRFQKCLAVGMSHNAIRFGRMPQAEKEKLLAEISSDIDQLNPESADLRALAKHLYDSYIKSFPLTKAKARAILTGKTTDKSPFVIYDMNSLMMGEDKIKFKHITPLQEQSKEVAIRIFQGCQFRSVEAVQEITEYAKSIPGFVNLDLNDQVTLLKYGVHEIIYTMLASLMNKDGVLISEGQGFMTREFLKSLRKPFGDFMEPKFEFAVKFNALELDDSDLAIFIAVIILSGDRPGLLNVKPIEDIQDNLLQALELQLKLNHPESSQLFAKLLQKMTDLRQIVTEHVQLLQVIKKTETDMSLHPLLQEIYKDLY
Sequence of human Peroxisome Proliferator-activated Receptor alpha (PPARa), PPARA (gene 5465) (Q07869 whole entry, looked up): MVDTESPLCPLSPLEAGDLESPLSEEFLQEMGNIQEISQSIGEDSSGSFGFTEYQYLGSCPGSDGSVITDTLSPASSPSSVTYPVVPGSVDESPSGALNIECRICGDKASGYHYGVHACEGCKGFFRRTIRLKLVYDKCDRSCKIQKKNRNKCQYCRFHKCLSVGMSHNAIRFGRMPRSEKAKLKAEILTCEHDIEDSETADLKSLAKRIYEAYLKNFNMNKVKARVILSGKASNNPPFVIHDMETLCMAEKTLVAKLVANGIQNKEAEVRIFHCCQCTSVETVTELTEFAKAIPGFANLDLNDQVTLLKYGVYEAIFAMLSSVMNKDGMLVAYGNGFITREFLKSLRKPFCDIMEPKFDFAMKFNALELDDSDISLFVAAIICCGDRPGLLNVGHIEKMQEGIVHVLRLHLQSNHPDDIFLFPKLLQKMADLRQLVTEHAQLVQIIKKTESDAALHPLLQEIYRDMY
Sequence of human Norepinephrine Transporter (NET), SLC6A2 (gene 6530) (P23975 whole entry, looked up): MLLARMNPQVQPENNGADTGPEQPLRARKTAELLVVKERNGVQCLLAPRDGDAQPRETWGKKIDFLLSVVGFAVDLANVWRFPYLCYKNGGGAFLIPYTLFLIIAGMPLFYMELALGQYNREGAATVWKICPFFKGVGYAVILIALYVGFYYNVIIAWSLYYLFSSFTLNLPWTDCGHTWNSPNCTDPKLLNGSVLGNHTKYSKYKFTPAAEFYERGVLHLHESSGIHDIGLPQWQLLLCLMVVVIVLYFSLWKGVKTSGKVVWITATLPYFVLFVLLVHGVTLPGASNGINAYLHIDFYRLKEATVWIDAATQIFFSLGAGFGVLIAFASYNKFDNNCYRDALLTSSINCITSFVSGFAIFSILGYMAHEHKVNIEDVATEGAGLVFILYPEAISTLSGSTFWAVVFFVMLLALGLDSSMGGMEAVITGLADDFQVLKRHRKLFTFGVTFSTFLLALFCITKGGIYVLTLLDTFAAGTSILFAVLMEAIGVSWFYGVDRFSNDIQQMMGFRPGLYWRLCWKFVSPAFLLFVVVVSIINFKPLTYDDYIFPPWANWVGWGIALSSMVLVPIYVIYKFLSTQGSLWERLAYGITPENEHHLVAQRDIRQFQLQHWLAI
Sequence of Estrogen receptor (Homo sapiens) + Estrogen receptor beta (Homo sapiens) (P03372 whole entry, looked up, the tested form may be a part): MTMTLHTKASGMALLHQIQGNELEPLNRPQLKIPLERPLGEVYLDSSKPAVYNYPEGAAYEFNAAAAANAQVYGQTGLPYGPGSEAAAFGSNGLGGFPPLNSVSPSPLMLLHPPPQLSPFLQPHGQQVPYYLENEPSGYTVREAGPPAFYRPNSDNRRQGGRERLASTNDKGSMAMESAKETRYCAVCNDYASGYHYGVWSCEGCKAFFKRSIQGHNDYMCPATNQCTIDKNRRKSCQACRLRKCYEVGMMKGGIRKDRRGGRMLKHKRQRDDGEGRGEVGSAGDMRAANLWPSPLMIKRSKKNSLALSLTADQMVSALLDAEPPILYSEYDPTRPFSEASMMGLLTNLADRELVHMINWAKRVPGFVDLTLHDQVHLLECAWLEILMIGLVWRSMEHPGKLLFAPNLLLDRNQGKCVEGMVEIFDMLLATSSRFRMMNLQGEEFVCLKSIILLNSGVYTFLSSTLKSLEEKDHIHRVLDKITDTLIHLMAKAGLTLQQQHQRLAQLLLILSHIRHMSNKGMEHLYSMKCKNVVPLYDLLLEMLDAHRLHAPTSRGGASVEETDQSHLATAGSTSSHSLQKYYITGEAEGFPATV
Sequence of Estrogen receptor (Homo sapiens) + Estrogen receptor beta (Homo sapiens) (Q92731 whole entry, looked up, the tested form may be a part): as the sequence (Q92731 whole entry, looked up, the tested form may be a part) above

Q: For `CCCCCCCC(=O)N(C)C`, which outcome [1] is on record?
A: inactive

Q: What about the outcome [2] of the same compound?
A: inactive

Q: How did the outcome [1] turn out when `CCCc1ccc(N)cc1` was run?
A: inactive

Q: What about the outcome [2] of the same compound?
A: inactive

Q: With `CCCCCCCCCCOC(=O)c1ccccc1C(=O)OCCCCCCCC` as the compound, how does the outcome [3] read?
A: inactive

Q: And the outcome [1]?
A: inactive

Q: What about the outcome [2] of the same compound?
A: inactive

Q: What about the outcome [4] of the same compound?
A: inactive

Q: And the outcome [5]?
A: inactive

Q: `CC(C)N(c1ccccc1)C(C)C` was tested. Which outcome [1] did it give?
A: inactive

Q: And the outcome [2]?
A: inactive

Q: `CC(C)(CO)CO` was tested. Which outcome [3] did it give?
A: inactive

Q: And the outcome [1]?
A: inactive

Q: What does the source list for `CCCCOCCOCCOCCO`?
A: outcome [1]: inactive; outcome [2]: inactive

Q: With `COC(=O)c1cccc(C(=O)OC)c1` as the compound, how does the outcome [3] read?
A: inactive

Q: And the outcome [1]?
A: inactive

Q: What does the source list for `C#C[C@]1(O)CC[C@H]2[C@@H]3CCc4cc(O)ccc4[C@H]3CC[C@@]21C`?
A: AC50 [6]: 3.63 µM (active); outcome [7]: inactive; AC50 (PGR (gene 5241)): 0.221 µM (active); AC50 [4]: 304 nM (active) and 305 nM (active) and 1.43 µM (active); AC50 [8]: 1.32 µM (active); AC50 [9]: 15.6 µM (active); outcome [9]: inactive; AC50 [10]: 5.14 µM (active); AC50 [11]: 0.463 µM (active); AC50 [12]: 2.39 µM (active); AC50 [13]: 514 nM (active) and 517 nM (active) and 623 nM (active)

Q: For `CCO[Si](CC)(OCC)OCC`, which outcome [3] is on record?
A: inactive

Q: What about the outcome [1] of the same compound?
A: inactive

Q: And the outcome [2]?
A: inactive

Q: What about the outcome [14] of the same compound?
A: inactive

Q: And the outcome [15]?
A: inactive

Q: And the outcome [5]?
A: inactive

Q: `CCCc1ccc(O)cc1` was tested. Which AC50 [1] did it give?
A: 43 µM (active)

Q: What about the AC50 [2] of the same compound?
A: 33.4 µM (active)

Q: `c1ccc(Cc2ccccc2)cc1` was tested. Which outcome [1] did it give?
A: inactive

Q: For `CCCO`, which outcome [1] is on record?
A: inactive

Q: And the outcome [2]?
A: inactive

Q: `CCCC(O)C(CC)CO` (stereo unspecified) was tested. Which outcome [1] did it give?
A: inactive

Q: And the outcome [2]?
A: inactive

Q: How did the outcome [1] turn out when `CCCC[N+](C)(CCCC)CCCC` was run?
A: inactive

Q: And the outcome [2]?
A: inactive

Q: How did the outcome [1] turn out when `C=CC(C)CCCC(C)(C)O` (stereo unspecified) was run?
A: inactive

Q: Which results are given for `C[C@]12CC[C@@H]3c4ccc(O)cc4CC[C@H]3[C@@H]1CC[C@@H]2O`?
A: AC50 [6]: 4.96 µM (active); AC50 [4]: 384 nM (active) and 359 nM (active); outcome [4]: inactive; outcome [5]: inactive; AC50 [8]: 1.74 µM (active); outcome [9]: inactive; AC50 [11]: 0.17 µM (active)

Q: With `COc1ccc2[nH]cc(CCNC(C)=O)c2c1` as the compound, how does the outcome [1] read?
A: inactive

Q: What about the outcome [2] of the same compound?
A: inactive

Q: Which results are given for `CCCCCCCCCO`?
A: outcome [1]: inactive; outcome [2]: inactive

Q: For `CC(C)(C)c1cccc(O)c1`, which outcome [3] is on record?
A: inactive

Q: Which outcome [1] does the source give for `CC(=O)c1ccc(O)cc1` here?
A: inactive

Q: What about the outcome [2] of the same compound?
A: inactive

Q: Which outcome [3] does the source give for `CC1=CCC(C(C)(C)O)CC1` (stereo unspecified) here?
A: inactive

Q: What about the outcome [9] of the same compound?
A: inactive

Q: What does the source list for `CC(CCO)CC(C)(C)C` (stereo unspecified)?
A: outcome [3]: inactive; AC50 [1]: 40.9 µM (active); outcome [2]: inactive

Q: `[Na+]` was tested. Which outcome [1] did it give?
A: inactive

Q: What about the outcome [2] of the same compound?
A: inactive

Q: Which results are given for `COC(=O)c1ccc(C(=O)OC)cc1`?
A: outcome [1]: inactive; outcome [2]: inactive

Q: What does the source list for `OCC=Cc1ccccc1`?
A: outcome [1]: inactive; outcome [2]: inactive

Q: `CC1COC(=O)O1` (stereo unspecified) was tested. Which outcome [3] did it give?
A: inactive

Q: What about the outcome [1] of the same compound?
A: inactive
